Experimental data as given in PubChem BioAssay (Tox21).
Several values for one entry are separate records, joined by “and”; a condition that tells them apart may be missing. Equal values may be shown once. Inconclusive results are not listed. Activity calls are given as the source filed them. Unless noted, calls follow the shape of the dose curve; as a rule, active = well fitted curve in the direction sought with a large enough effect in the repeat runs; inconclusive = weak or mixed curves; inactive = no such curve, though single readings can be large; an effect the other way counts as inactive or inconclusive.

Assays:
[1] = qHTS assay to identify aromatase inhibitors - cell viability counter screen (AID 743084);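 also: cells stimulated with testosterone during compound exposure; nearly all actives have a fitted effect of over 55% in size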
[2] = target: Aryl hydrocarbon receptor (Homo sapiens) (UniProt P35869); assay: qHTS assay to identify small molecule that activate the aryl hydrocarbon receptor (AhR) signaling pathway (AID 743085); also: nearly all actives have a fitted effect of over 15% in size; also: potency is read from the fitted curve at half-maximal effect;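 as to activation: HG2L7.5c1 human HepG2 liver cells with stably integrated DRE-driven firefly reporter; series mostly up to about 70 µM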
Chain of Aryl hydrocarbon receptor (Homo sapiens) (P35869 whole entry, looked up): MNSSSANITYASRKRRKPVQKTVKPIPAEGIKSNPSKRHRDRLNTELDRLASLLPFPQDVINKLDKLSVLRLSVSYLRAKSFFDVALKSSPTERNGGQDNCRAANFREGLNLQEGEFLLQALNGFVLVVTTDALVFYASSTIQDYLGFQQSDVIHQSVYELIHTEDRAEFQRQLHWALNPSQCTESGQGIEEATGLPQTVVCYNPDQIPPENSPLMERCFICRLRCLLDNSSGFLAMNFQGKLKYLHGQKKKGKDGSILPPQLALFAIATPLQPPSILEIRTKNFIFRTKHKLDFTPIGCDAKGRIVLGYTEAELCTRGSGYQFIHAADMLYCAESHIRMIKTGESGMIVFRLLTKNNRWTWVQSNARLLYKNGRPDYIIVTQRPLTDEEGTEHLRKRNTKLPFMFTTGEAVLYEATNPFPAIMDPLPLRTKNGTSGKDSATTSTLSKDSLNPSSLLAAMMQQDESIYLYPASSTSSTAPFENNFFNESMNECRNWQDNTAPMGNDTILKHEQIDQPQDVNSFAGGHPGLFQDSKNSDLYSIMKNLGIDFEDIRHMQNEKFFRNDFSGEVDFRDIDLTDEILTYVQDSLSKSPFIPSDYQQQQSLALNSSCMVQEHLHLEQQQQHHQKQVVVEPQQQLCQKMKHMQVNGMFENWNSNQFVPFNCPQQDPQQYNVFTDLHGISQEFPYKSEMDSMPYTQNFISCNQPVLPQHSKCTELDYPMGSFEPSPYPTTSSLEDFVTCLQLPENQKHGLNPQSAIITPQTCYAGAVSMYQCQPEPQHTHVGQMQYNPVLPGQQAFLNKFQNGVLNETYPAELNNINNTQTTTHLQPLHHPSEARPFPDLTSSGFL
In short: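 Compounds were tested in HepG2 hepatocellular carcinoma cells harbouring a stably integrated luciferase gene under control of 20 DREs. Increased reporter signal after 24 h treatment at 37C was taken as AhR activation.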

[3] = qHTS assay to identify small molecule that activate the aryl hydrocarbon receptor (AhR) signaling pathway - cell viability counter screen (AID 743086);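 also: HepG2 liver cells carrying the AhR DRE luciferase reporter; series mostly up to about 70 µM; nearly all actives have a fitted effect of over 45% in size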
In short: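 HepG2-AhR-luc (HG2L7.5c1) cells, 4000/well, were preincubated 5 h at 37C, exposed to compound in qHTS format for 24 hr at 37C, then given CellTiter-Fluor for 30 min; viability was read as fluorescence in the reporter wells.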

[4] = target: Peroxisome proliferator-activated receptor gamma (Homo sapiens) (UniProt P37231); assay: qHTS assay to identify small molecule agonists of the peroxisome proliferator-activated receptor gamma (PPARg) signaling pathway (AID 743094; active = well fitted activation curve with a large enough effect in the signal ratio in the repeat runs, not every such curve was filed as active; the % refers to the signal ratio)
Chain of Peroxisome proliferator-activated receptor gamma (Homo sapiens) (P37231 whole entry, looked up): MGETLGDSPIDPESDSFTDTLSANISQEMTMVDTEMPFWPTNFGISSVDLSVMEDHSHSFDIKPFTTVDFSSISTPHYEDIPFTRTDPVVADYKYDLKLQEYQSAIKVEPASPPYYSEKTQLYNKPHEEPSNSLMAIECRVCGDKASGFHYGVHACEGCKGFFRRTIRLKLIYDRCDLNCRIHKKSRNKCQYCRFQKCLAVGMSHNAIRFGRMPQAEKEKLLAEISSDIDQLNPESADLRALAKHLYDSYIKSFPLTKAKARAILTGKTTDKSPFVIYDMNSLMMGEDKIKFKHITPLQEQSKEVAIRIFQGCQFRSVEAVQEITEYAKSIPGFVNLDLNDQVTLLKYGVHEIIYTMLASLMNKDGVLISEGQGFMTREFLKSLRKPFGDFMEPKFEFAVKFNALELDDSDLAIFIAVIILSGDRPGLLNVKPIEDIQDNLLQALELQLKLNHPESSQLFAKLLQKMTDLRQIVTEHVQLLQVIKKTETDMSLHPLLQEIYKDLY
In short: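 Agonist activity was taken from a beta-lactamase reporter (FRET substrate, 1 h at room temperature) in HEK293H cells carrying a PPARg UAS-bla construct. Compounds in DMSO were incubated 17 h at 37C after a 5 h cell pre-incubation.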

[5] = target: Peroxisome proliferator-activated receptor gamma (Homo sapiens) (UniProt P37231); assay: qHTS assay to identify small molecule antagonists of the peroxisome proliferator-activated receptor gamma (PPARg) signaling pathway (AID 743191; calls by dose curve; also: nearly all actives have a fitted effect of over 30% in size; also: potency is read from the fitted curve at half-maximal effect)
In short: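 GeneBLAzer PPARg UAS-bla HEK293H cells carrying a UAS-driven beta-lactamase reporter were plated at 3000 cells/well, preincubated 5 h at 37C, then given compound for 17 h at 37C; LiveBLAzer B/G FRET substrate was read after 1 h at room temperature.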

[6] = qHTS assay to identify small molecule antagonists of the peroxisome proliferator-activated receptor gamma (PPARg) signaling pathway - cell viability counter screen (AID 743194); details: Potency: co-treated with 50 nM rosiglitazone unless noted; also: nearly all actives have a fitted effect of over 55% in size
In short: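 PPARg-UAS-bla HEK293H cells were plated, rested 5 h at 37 C, then treated with compounds plus rosiglitazone (50 nM final) for 17 h at 37 C; viability was then read by CellTiter-Glo luminescence after 30 min at room temperature.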

[7] = qHTS assay for small molecule agonists of the antioxidant response element (ARE) signaling pathway (AID 743202; active = well fitted activation curve with a large enough effect in the signal ratio in the repeat runs, not every such curve was filed as active; the % refers to the signal ratio)
In short: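 Following a 16 h, 37 C exposure of reporter HepG2 cells (ARE-driven beta-lactamase, 2,000 cells/well) to compounds, FRET substrate was applied for 2 h at room temperature and fluorescence intensity recorded.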

[8] = qHTS assay for small molecule agonists of the antioxidant response element (ARE) signaling pathway - cell viability counter screen (AID 743203; calls by dose curve; also: nearly all actives have a fitted effect of over 55% in size)
In short: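 Viability counter screen: CellTiter-Glo luminescence, read after 30 min at room temperature, in ARE-bla HepG2 wells. Compound exposure lasted 16 h at 37C/5% CO2, following a 5 h pre-incubation of the cells after plating.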

[9] = qHTS assay for small molecule activators of the heat shock response signaling pathway - cell viability counter screen (AID 743209); also: nearly all actives have a fitted effect of over 50% in size
In short: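 Cytotoxicity counter screen run in the same wells as the heat-shock bla reporter assay: HeLa HSE-bla cells, 5 h compound exposure at 37 C, viability read by CellTiter-Glo luminescence.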

[10] = qHTS assay for small molecule activators of the heat shock response signaling pathway (AID 743210; active = well fitted activation curve with a large enough effect in the signal ratio in the repeat runs, with a control signal flat, not every such curve was filed as active; the % refers to the signal ratio; also: series mostly up to about 63 µM)
In short: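 Heat shock element–beta-lactamase HeLa reporter cells; qHTS with compounds for 5 h at 37 C; detection by FRET substrate fluorescence after 2.5 h at RT.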

[11] = qHTS assay to identify small molecule agonists of the peroxisome proliferator-activated receptor delta (PPARd) signaling pathway - cell viability counter screen (AID 743211); also: nearly all actives have a fitted effect of over 55% in size
In short: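 Counter screen for cytotoxicity run in parallel with the PPARd reporter screen. Beta-lactamase reporter HEK293H cells exposed to compounds 17 h; ATP-based CellTiter-Glo luminescence quantified viability.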

[12] = qHTS assay to identify small molecule antagonists of the peroxisome proliferator-activated receptor delta (PPARd) signaling pathway - cell viability counter screen (AID 743213); also: nearly all actives have a fitted effect of over 50% in size
In short: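 In this counter screen, HEK293H cells carrying a UAS-beta-lactamase reporter are co-treated with test compounds and 300 nM L165041 (final) for 17 h at 37 C; cell viability is quantified by CellTiter-Glo luminescence.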

[13] = qHTS assay to identify small molecule agonists of the farnesoid-X-receptor (FXR) signaling pathway - cell viability counter screen (AID 743218); also: nearly all actives have a fitted effect of over 45% in size
In short: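 Viability counter screen in the same wells: CellTiter-Glo luminescence, 30 min room-temperature incubation, measured after the beta-lactamase read. Cells were GeneBLAzer FXR-UAS-bla HEK 293T, compound-treated 16 h at 37C.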

[14] = qHTS assay to identify small molecule antagonists of the farnesoid-X-receptor (FXR) signaling pathway - cell viability counter screen (AID 743221; active = well fitted cell-killing curve with a large enough effect in the repeat runs, not every such curve was filed as active; also: nearly all actives have a fitted effect of over 50% in size)
In short: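 Multiplexed counter screen: viability of FXR-bla HEK 293T cells under agonist stimulation by chenodeoxycholic acid (50 uM, final) and test compound for 16 h at 37 C, measured by CellTiter-Glo luminescence in the reporter wells.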

[15] = target: Peroxisome proliferator-activated receptor delta (Homo sapiens) (UniProt Q03181); assay: qHTS assay to identify small molecule agonists of the peroxisome proliferator-activated receptor delta (PPARd) signaling pathway (AID 743212; calls by dose curve)
Chain of Peroxisome proliferator-activated receptor delta (Homo sapiens) (Q03181 whole entry, looked up): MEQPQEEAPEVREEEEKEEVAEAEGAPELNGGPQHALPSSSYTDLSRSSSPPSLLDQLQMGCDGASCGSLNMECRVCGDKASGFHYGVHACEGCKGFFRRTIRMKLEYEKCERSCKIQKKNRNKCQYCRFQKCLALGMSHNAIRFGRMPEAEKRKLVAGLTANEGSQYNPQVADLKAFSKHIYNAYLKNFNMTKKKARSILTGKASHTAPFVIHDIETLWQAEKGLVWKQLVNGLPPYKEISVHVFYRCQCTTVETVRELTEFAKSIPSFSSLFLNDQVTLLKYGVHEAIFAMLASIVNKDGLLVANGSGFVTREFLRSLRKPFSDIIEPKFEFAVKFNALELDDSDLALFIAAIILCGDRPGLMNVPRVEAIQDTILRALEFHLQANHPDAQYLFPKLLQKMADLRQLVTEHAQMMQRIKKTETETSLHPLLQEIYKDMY
In short: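 Beta-lactamase reporter read by fluorescence (LiveBLAzer B/G FRET, 2 h, room temperature). Test agents, in DMSO, incubated at 37 C with PPARd-bla HEK293H cells.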

[16] = target: Peroxisome proliferator-activated receptor delta (Homo sapiens) (UniProt Q03181); assay: qHTS assay to identify small molecule antagonists of the peroxisome proliferator-activated receptor delta (PPARd) signaling pathway (AID 743215; active = well fitted inhibition curve with a large enough effect in the signal ratio in the repeat runs, not every such curve was filed as active; the % refers to the signal ratio;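 also: cells stimulated with agonist L165041 at 300 nM final during compound exposure; series mostly up to about 62 µM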)
In short: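 Agonist L165041 (300 nM final) added with compound to PPARd-bla HEK293H UAS-bla reporter cells; 17 h incubation at 37 C. Read-out: LiveBLAzer FRET substrate, 2 h at room temperature, fluorescence intensity.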

[17] = target: Bile acid receptor (Homo sapiens) (UniProt Q96RI1); assay: qHTS assay to identify small molecule antagonists of the farnesoid-X-receptor (FXR) signaling pathway (AID 743217; active = well fitted inhibition curve with a large enough effect in the signal ratio in the repeat runs, not every such curve was filed as active; the % refers to the signal ratio)
Chain of Bile acid receptor (Homo sapiens) (Q96RI1 whole entry, looked up): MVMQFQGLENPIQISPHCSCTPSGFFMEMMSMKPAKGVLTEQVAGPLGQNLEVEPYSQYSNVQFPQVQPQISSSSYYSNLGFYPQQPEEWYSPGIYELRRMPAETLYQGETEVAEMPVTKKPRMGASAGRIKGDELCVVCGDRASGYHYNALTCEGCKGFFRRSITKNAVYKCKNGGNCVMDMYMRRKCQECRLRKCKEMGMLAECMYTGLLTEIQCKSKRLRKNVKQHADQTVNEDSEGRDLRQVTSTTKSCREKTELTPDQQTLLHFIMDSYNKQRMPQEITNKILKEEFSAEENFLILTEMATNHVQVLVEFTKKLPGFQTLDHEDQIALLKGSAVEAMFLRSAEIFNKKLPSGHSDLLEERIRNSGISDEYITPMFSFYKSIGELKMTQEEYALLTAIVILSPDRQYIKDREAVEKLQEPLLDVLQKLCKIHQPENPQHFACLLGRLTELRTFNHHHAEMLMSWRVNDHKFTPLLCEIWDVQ
In short: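 Antagonist mode: chenodeoxycholic acid at 50 uM final stimulates a UAS-driven beta-lactamase reporter in HEK 293T FXR-bla cells during 16 h, 37C compound exposure. Read-out is FRET substrate fluorescence after 2 h at room temperature.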

[18] = target: Bile acid receptor (Homo sapiens) (UniProt Q96RI1); assay: qHTS assay to identify small molecule agonists of the farnesoid-X-receptor (FXR) signaling pathway (AID 743220; active = well fitted activation curve with a large enough effect in the signal ratio in the repeat runs, not every such curve was filed as active; the % refers to the signal ratio)
In short: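 FXR-UAS-bla HEK 293T cells carrying a UAS-driven beta-lactamase reporter were plated for 5 h at 37C/5% CO2, then exposed to DMSO-dissolved Tox21 10K compounds for 16 h at 37C. A LiveBLAzer B/G FRET substrate was loaded for 2 h at room temperature before fluorescence reading.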

[19] = target: Vitamin D3 receptor (Homo sapiens) (UniProt P11473); assay: qHTS assay to identify small molecule agonists of the vitamin D receptor (VDR) signaling pathway (AID 743222; calls by dose curve)
Chain of Vitamin D3 receptor (Homo sapiens) (P11473 whole entry, looked up): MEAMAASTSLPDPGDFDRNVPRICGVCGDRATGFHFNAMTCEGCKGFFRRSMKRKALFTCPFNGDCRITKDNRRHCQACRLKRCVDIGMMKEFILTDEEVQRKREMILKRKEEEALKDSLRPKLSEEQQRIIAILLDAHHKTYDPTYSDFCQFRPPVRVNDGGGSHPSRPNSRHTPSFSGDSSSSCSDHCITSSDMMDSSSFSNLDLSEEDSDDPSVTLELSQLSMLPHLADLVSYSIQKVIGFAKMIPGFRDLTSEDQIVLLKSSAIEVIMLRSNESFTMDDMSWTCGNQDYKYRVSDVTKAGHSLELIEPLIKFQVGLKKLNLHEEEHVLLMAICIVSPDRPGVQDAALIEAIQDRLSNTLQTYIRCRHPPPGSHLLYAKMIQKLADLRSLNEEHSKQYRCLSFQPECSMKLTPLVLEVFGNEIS
In short: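 Agonist mode, beta-lactamase reporter: fluorescence from LiveBLAzer B/G FRET substrate (2 h, room temperature) read after 16 h compound treatment at 37 C of VDR-bla cells, which were pre-incubated 4 h after seeding.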

[20] = target: Vitamin D3 receptor (Homo sapiens) (UniProt P11473); assay: qHTS assay to identify small molecule antagonists of the vitamin D receptor (VDR) signaling pathway (AID 743223; active = well fitted inhibition curve with a large enough effect in the signal ratio in the repeat runs, not every such curve was filed as active; the % refers to the signal ratio)
In short: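 Cells carrying a VDR-driven beta-lactamase reporter (VDR-bla) were co-treated with compound and 3 nM final 1alpha,25-dihydroxyvitamin D3 for 16 h at 37C; reporter activity was measured as FRET substrate fluorescence after 2 h at room temperature.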

Measured: Potency

CC(=O)Nc1ccc(CC(=O)O)cc1
not listed: [15] | [16] | [17] | [18] | [19] | [20]
inactive: all other assays above

C=C(CC(=O)O)C(=O)O
inactive: all assays above

COc1cc(NC(=O)CC(C)=O)c(OC)cc1Cl
active: [2] 24.4 µM and 686 nM | [5] 19.5 µM
not listed: [7] | [9] | [16] | [17] | [18] | [19] | [20]
inactive: all other assays above

C=C1C[C@]23C[C@@]1(O)CC[C@H]2[C@@]12C=C[C@H](O)[C@@](C)(C(=O)O1)[C@H]2[C@@H]3C(=O)O
not listed: [10] | [15]
inactive: all other assays above

CC/C=C(\C(=O)N[C@@H]1C(=O)N2C(C(=O)OCOC(=O)C(C)(C)C)=C(COC(N)=O)CS[C@H]12)c1csc(N)n1
not listed: [7] | [15] | [16] | [17] | [18]
inactive: all other assays above

Cc1ccccc1C=O
not listed: [9] | [17] | [18]
inactive: all other assays above

COC(=O)OC
not listed: [7] | [17] | [18] | [20]
inactive: all other assays above

NC(=O)c1ncn([C@@H]2O[C@H](CO)[C@@H](O)[C@H]2O)n1
not listed: [15] | [17] | [18] | [19] | [20]
inactive: all other assays above

O=C(c1ccccc1)c1ccc(O)c(O)c1O
not listed: [5] | [7] | [16] | [17] | [18]
inactive: all other assays above
